From PubChem BioAssay (Tox21)
Several values for one entry are separate records, joined by “and”; a condition that tells them apart may be missing. Identical values can stand only once. Results filed as inconclusive are left out. Some compounds were tested as several samples or in several runs, with calls that do not always agree. Activity calls are given as the source filed them. Calls follow the shape of the dose curve; as a rule, active = well fitted curve in the direction sought with a large enough effect in the repeat runs; inconclusive = weak or mixed curves; inactive = no such curve, though single readings can be large; an effect the other way counts as inactive or inconclusive.

Tests used:
[1] = qHTS RealTime-Glo MT Cell Viability Assay in HepG2 cells - 40 hour (AID 1224870); also: nearly all actives have a fitted effect of over 50% in size
Summary of the method: (§1)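 HepG2 cells (600/well) mixed with RealTime-Glo MT reagent, settled 5 h at 37 C/5% CO2 before compound addition. Nonlytic NanoLuc luminescence from viable-cell prosubstrate reduction read repeatedly during 40 h treatment at 37 C.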

[2] = A CellTox Green Cytotoxicity Assay to monitor cytotoxicity in HEK293 cells - 40 hour (AID 1224871); also: nearly all actives have a fitted effect of over 45% in size; also: potency is read from the fitted curve at half-maximal effect
Summary of the method: (§2)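 HEK293 cells, 600/well, were preincubated 5 hours and then exposed to compounds at 37 C for up to 40 hours. A cell-impermeant cyanine dye staining dead-cell DNA was read by fluorescence at 0, 8, 16, 24, 32 and 40 h time points.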

[3] = qHTS RealTime-Glo MT Cell Viability Assay in HEK293 cells - 16 hour (AID 1224872); also: top concentration of the series differs between compounds; nearly all actives have a fitted effect of over 50% in size
Summary of the method: (§3)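 Viability tracked continuously by luminescence as live cells reduce a prosubstrate for NanoLuc; HEK293 cells preincubated 5 h, compound-treated at 37 C, and read at 0, 8, 16, 24, 32 and 40 h.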

[4] = qHTS RealTime-Glo MT Cell Viability Assay in HepG2 cells - 8 hour (AID 1224873); also: nearly all actives have a fitted effect of over 55% in size
Summary of the method: as §1

[5] = qHTS RealTime-Glo MT Cell Viability Assay in HEK293 cells - 40 hour (AID 1224874); details: RealTime-Glo luminescence; max response: stronger effect = lower value; also: nearly all actives have a fitted effect of over 50% in size; also: potency is read from the fitted curve at half-maximal effect
Summary of the method: (§4)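 600 cells/well were plated with the nonlytic NanoLuc/prosubstrate reagent, pre-incubated 5 h, then given 23 nL of compound in DMSO. Incubation at 37 C for 40 h, with luminescence from viable-cell-reduced substrate read repeatedly from 0 h.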

[6] = A CellTox Green Cytotoxicity Assay to monitor cytotoxicity in HEK293 cells - 24 hour (AID 1224875); also: nearly all actives have a fitted effect of over 45% in size; also: potency is read from the fitted curve at half-maximal effect
Summary of the method: as §2

[7] = A CellTox Green Cytotoxicity Assay to monitor cytotoxicity in HepG2 cells - 16 hour (AID 1224876); also: nearly all actives have a fitted effect of over 45% in size
Summary of the method: (§5)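 HepG2 cells, 600/well, preincubated 5 h with CellTox Green dye, then exposed to Tox21 compounds in DMSO at 37 C for up to 40 h. Dead-cell DNA fluorescence read at the indicated time point.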

[8] = qHTS RealTime-Glo MT Cell Viability Assay in HepG2 cells - 32 hour (AID 1224877); also: nearly all actives have a fitted effect of over 55% in size
Summary of the method: (§6)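 Viability was tracked continuously by NanoLuc luminescence from prosubstrate reduced by living HepG2 cells, at successive time points over 40 h of compound exposure. Cells with reagent were preincubated 5 h at 37 °C before compound addition.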

[9] = A CellTox Green Cytotoxicity Assay to monitor cytotoxicity in HepG2 cells - 24 hour (AID 1224878); also: nearly all actives have a fitted effect of over 45% in size
Summary of the method: as §5

[10] = A CellTox Green Cytotoxicity Assay to monitor cytotoxicity in HepG2 cells - 40 hour (AID 1224879); also: nearly all actives have a fitted effect of over 40% in size; also: potency is read from the fitted curve at half-maximal effect
Summary of the method: as §5

[11] = qHTS RealTime-Glo MT Cell Viability Assay in HEK293 cells - 0 hour (AID 1224880)
Summary of the method: as §4

[12] = A CellTox Green Cytotoxicity Assay to monitor cytotoxicity in HEK293 cells - 32 hour (AID 1224881); also: nearly all actives have a fitted effect of over 40% in size; also: potency is read from the fitted curve at half-maximal effect
Summary of the method: as §2

[13] = A CellTox Green Cytotoxicity Assay to monitor cytotoxicity in HepG2 cells - 0 hour (AID 1224882); also: nearly all actives have a fitted effect of over 35% in size
Summary of the method: as §5

[14] = A CellTox Green Cytotoxicity Assay to monitor cytotoxicity in HepG2 cells - 32 hour (AID 1224883); also: nearly all actives have a fitted effect of over 50% in size; also: potency is read from the fitted curve at half-maximal effect
Summary of the method: as §5

[15] = A CellTox Green Cytotoxicity Assay to monitor cytotoxicity in HEK293 cells - 8 hour (AID 1224884); also: nearly all actives have a fitted effect of over 35% in size
Summary of the method: as §2

[16] = qHTS RealTime-Glo MT Cell Viability Assay in HepG2 cells - 16 hour (AID 1224885); also: nearly all actives have a fitted effect of over 50% in size
Summary of the method: as §6

[17] = qHTS RealTime-Glo MT Cell Viability Assay in HEK293 cells - 24 hour (AID 1224886); also: nearly all actives have a fitted effect of over 50% in size; also: potency is read from the fitted curve at half-maximal effect
Summary of the method: as §3

[18] = qHTS RealTime-Glo MT Cell Viability Assay in HEK293 cells - 8 hour (AID 1224887)
Summary of the method: as §4

[19] = A CellTox Green Cytotoxicity Assay to monitor cytotoxicity in HEK293 cells - 16 hour (AID 1224888); also: nearly all actives have a fitted effect of over 35% in size
Summary of the method: as §2

[20] = qHTS RealTime-Glo MT Cell Viability Assay in HepG2 cells - 0 hour (AID 1224889); also: nearly all actives have a fitted effect of over 50% in size
Summary of the method: as §6
% is scaled to controls: 0 for no effect and ±100 for the full control effect.

O=S(=O)(Oc1ccc(Cl)cc1)c1ccc(Cl)cc1
inactive: Potency [1] | Potency [2] | Potency [3] | Potency [4] | max response [5] -23.5% and -4.71% | Potency [6] | Potency [7] | Potency [8] | Potency [9] | Potency [10] | Potency [11] | Potency [12] | Potency [13] | Potency [14] | Potency [15] | Potency [16] | Potency [17] | Potency [18] | Potency [19] | Potency [20]

NNC(=S)NN
inactive: Potency [1] | Potency [2] | Potency [3] | Potency [4] | max response [5] 7.14% and 10.3% | Potency [6] | Potency [7] | Potency [8] | Potency [9] | Potency [10] | Potency [11] | Potency [12] | Potency [13] | Potency [14] | Potency [15] | Potency [16] | Potency [17] | Potency [18] | Potency [19] | Potency [20]

c1cc(OCC2CO2)ccc1Cc1ccc(OCC2CO2)cc1 (configuration not stated)
inactive: Potency [1] | Potency [2] | Potency [3] | Potency [4] | max response [5] -28.4% | Potency [6] | Potency [7] | Potency [8] | Potency [9] | Potency [10] | Potency [11] | Potency [12] | Potency [13] | Potency [14] | Potency [15] | Potency [17] | Potency [18] | Potency [19] | Potency [20]

COc1ccc(C(CN(C)C)C2(O)CCCCC2)cc1 (configuration not stated)
inactive: Potency [1] | Potency [2] | Potency [3] | Potency [4] | max response [5] -15.6% and -9.44% | Potency [6] | Potency [7] | Potency [8] | Potency [9] | Potency [10] | Potency [11] | Potency [12] | Potency [13] | Potency [14] | Potency [15] | Potency [16] | Potency [17] | Potency [18] | Potency [19] | Potency [20]

CC(C)N(C(=O)SCC(Cl)=C(Cl)Cl)C(C)C
inactive: Potency [1] | Potency [2] | Potency [3] | Potency [4] | max response [5] -12% and 19.1% | Potency [6] | Potency [7] | Potency [8] | Potency [9] | Potency [10] | Potency [11] | Potency [12] | Potency [13] | Potency [14] | Potency [15] | Potency [16] | Potency [17] | Potency [18] | Potency [19] | Potency [20]

C1=Cc2cccc3cccc1c23
active: Potency [2] 49 µM | Potency [6] 49 µM | Potency [12] 49 µM
inactive: Potency [1] | Potency [3] | Potency [4] | max response [5] -3.56% and 0.553% | Potency [7] | Potency [8] | Potency [9] | Potency [10] | Potency [11] | Potency [13] | Potency [14] | Potency [15] | Potency [17] | Potency [18] | Potency [19] | Potency [20]

CN(C)c1ccc(C(=O)c2ccc(N(C)C)cc2)cc1
active: Potency [5] 3.47 µM | Potency [10] 5.44 µM and 1.95 µM | Potency [14] 12.2 µM
inactive: Potency [1] | Potency [2] | Potency [4] | Potency [6] | Potency [7] | Potency [8] | Potency [9] | Potency [11] | Potency [12] | Potency [13] | Potency [15] | Potency [16] | Potency [18] | Potency [19] | Potency [20]

CCOC(=S)S
inactive: Potency [1] | Potency [2] | Potency [3] | Potency [4] | max response [5] 6.71% and 5.31% | Potency [6] | Potency [7] | Potency [8] | Potency [9] | Potency [10] | Potency [11] | Potency [12] | Potency [13] | Potency [14] | Potency [15] | Potency [17] | Potency [18] | Potency [19] | Potency [20]

CCC(C)(c1ccc(O)cc1)c1ccc(O)cc1
active: Potency [5] 24.5 µM and 43.6 µM
inactive: Potency [1] | Potency [2] | Potency [4] | Potency [6] | Potency [7] | Potency [8] | Potency [9] | Potency [10] | Potency [11] | Potency [12] | Potency [13] | Potency [14] | Potency [15] | Potency [16] | Potency [18] | Potency [19] | Potency [20]

S=C1NCCN1
inactive: Potency [1] | Potency [2] | Potency [3] | Potency [4] | max response [5] 5.45% and 5.82% | Potency [6] | Potency [7] | Potency [8] | Potency [9] | Potency [10] | Potency [11] | Potency [12] | Potency [13] | Potency [14] | Potency [15] | Potency [17] | Potency [18] | Potency [19] | Potency [20]

CCN(CC)N=O
inactive: Potency [1] | Potency [2] | Potency [3] | Potency [4] | max response [5] -2.46% and 23.7% | Potency [6] | Potency [7] | Potency [8] | Potency [9] | Potency [10] | Potency [11] | Potency [12] | Potency [13] | Potency [14] | Potency [15] | Potency [17] | Potency [18] | Potency [19] | Potency [20]

CC(C)Oc1cc(-n2nc(C(C)(C)C)oc2=O)c(Cl)cc1Cl
608 nM (active) and inactive: Potency [12]
inactive: Potency [1] | Potency [4] | Potency [7] | Potency [8] | Potency [9] | Potency [10] | Potency [11] | Potency [13] | Potency [14] | Potency [15] | Potency [16] | Potency [20]
active: Potency [5] 34.7 µM | Potency [17] 30.9 µM
682 nM (active) and inactive: Potency [2]
